Structures are written as SMILES. Inconclusive results are not listed. Entries that show only a call come without a potency. The source made the active and inactive calls. The call rests on the fitted dose curve; in most records, active means well fitted activation curve with a large enough effect; inconclusive means small, poorly fitted or top-dose-only effect; inactive means flat fitted curve, though single readings scatter.

The assay in a line: FLuc inhibitory activity for the follow-up compounds in a cell-based translational read-through assay. As to conditions: GripTite 293 FLucUGA read-through, luminescence, 48 h; series mostly up to 38.3 µM. From the text: NCGC Assay Overview: Firefly (Photinus pyralis) luciferase is one of the most commonly used transcriptional reporters. It is considered one of the more dynamically responsive reporters - that is, responsive to changes in reporter transcription - as it requires no post-translational modifications and is enzymatically active directly after protein synthesis (Wood, 1998). With no endogenous expression in mammalian cells and without the requirement of external excitation, it offers very little background signal, thus generally providing excellent signal to background for most assays. Previous profiling work to determine the prevalence of compounds that affect FLuc enzymatic activity (PubChem AID 411) identified that ~3% of the MLSMR library (then at ~72K) inhibited FLuc (Auld et al., 2008). […] Of the compounds identified in this profile that inhibited FLuc, 151 compounds were selected for further analysis, in an effort to better understand their mode of inhibiting FLuc. The assay described here was to determine the activity of the compounds in a cell-based firefly luciferase reporter gene assay originally designed to identify compounds that enchanced translational read-through of a FLuc cDNA that contained a premature stop codon (Auld et al., 2009; Auld et al., 2010). Compounds that enhance translational read-through or compounds that stabilize FLuc intracellularly are identified as active compounds in the assay.
NCGC Assay Protocol Summary: Reagents: Transient transfection of FlucUGA construct: TransFast Transfection Reagent (Promega #E2431); FLucUGA construct (refer to Auld et al., 2009) #GripTite 293 MSR Cell Line (Invitrogen #R795-07) #Complete growth media: DMEM (Invitrogen #11965), 10% HIFBS, 0.1mM MEM NEAA, 5mL/L pen-strep (of 5000U/mL stock), 600ug/mL Geneticin #Assay media: DMEM without phenol red (Invitrogen #21063), 5% charcoal-stripped HIFBS (Hyclone #SH30071.03), 0.1mM MEM NEAA In-house detection reagent: 300mM Tris-HCl, 300mM Trizma base, 300mM MgCl, 1% Triton-X100, 5mM DTT, 500uM Coenzyme A trilithium salt (Sigma #C3019),450uM ATP (Sigma #A7699), 1mM D-luciferin sodium salt monohydrate (Biosynth #L8240) Control compounds used were two known firefly luciferase inhibitors (3-(5-(3-chlorophenyl)-1,2,4-oxadiazol-3-yl)benzoic acid and 5-(2-fluorophenyl)-3-phenyl-1,2,4-oxadiazole), and DMSO. Assay Summary: Transient transfection of FlucUGA construct: Day 1: GripTite cells were plated in T175 flasks at a density of 1.75 x 10^7 cells/T175 flask in complete growth media without Geneticin and allowed to grow ON in a 37 degrees Celsius incubator. Day 2: Cells in T175 flask were transfected - with 10ug of DNA and 30uL Transfast in 12mL complete growth media without serum and without Geneticin for 4 hours at 37 degrees Celsius. After incubation, cells were trypsinized, spun down, and resuspended to a concentration of 3.3 x 10^5 cells/mL in assay media. 6uL of cells in assay buffer were dispensed at 2000cells/well (3.3 x 10^5 cells/mL) into Greiner solid-white TC-treated 1536-well plates using a Multidrop Combi (Thermo Fisher Scientific). Plates were incubated for one hour at 37 degree Celsius, 95% humidity, 5% CO2. These assay plates were then treated with 23nL of compound or DMSO using a Kalypsys pin tool, which allows for delivery of a 12-point titration of each compound to the assay plate, with a final compound concentration ranging from approximately ~38uM to 0.2nM. Assay plates were then incubated for 48 hours. After incubation, plates were washed three times with DPBS (7uL/well). After the third wash, 6uL of DPBS was added to each well. 3uL of 3X luciferase detection reagent was then added to each well using a flying reagent dispenser (FRD). After a 15 minute incubation to allow for cell lysis, luciferase activity was measured using a ViewLux CCD imager (PerkinElmer), with an average exposure time of 2-12 seconds.
Regarding `CCCOc1cccc(C(=O)Nc2ccc(-c3nc4ccccc4s3)c(Cl)c2)c1`, the Potency entry is “inactive”.

Turning to `O=C(Cc1ccc(Cl)cc1)Nc1cccc(C(=O)Nc2ccccc2C(=O)O)c1`, the Potency result was “inactive”. Regarding `Cc1ccc(S(=O)(=O)N2CCOCC2)cc1C(=O)Nc1ccccc1C(=O)O`, the Potency result was “inactive”. `O=C(O)c1ccccc1NC(=O)c1ccccc1Nc1ccccc1`: the Potency result is “inactive”. Regarding `O=C(Nc1ccccc1C(=O)O)c1ccc(NC(=O)C2CCCCC2)cc1`, the Potency result is “inactive”. The value for `O=C(O)c1cccc(NC(=O)c2cccc(S(=O)(=O)N3CCc4ccccc4C3)c2)c1` was “inactive”; that for `CC(C)C(=O)Nc1cccc(C(=O)Nc2ccccc2C(=O)O)c1` was “inactive”; that for `CCOc1c(Cl)cc(C(=O)Nc2ccccc2C(=O)O)cc1Cl` was “inactive”. The value for `COc1cccc(OC)c1C(=O)Nc1cccc(C(=O)Nc2cccc(C(=O)O)c2)c1` was “inactive”.

`Cc1cccc(NS(=O)(=O)c2cccc(C(=O)Nc3cccc(C(=O)O)c3)c2)c1`: the Potency result is “inactive”. Turning to `O=C(Nc1ccccc1C(=O)O)c1ccc(NC(=O)C2CC2)cc1`, the Potency result was “inactive”. Then `Oc1ccc(-c2nc3ccccc3s2)c(O)c1`, with 10000 nM (active); and `COc1c(C)cccc1C(=O)Nc1ccc(-c2nc3ccccc3s2)c(Cl)c1`, with “inactive”; and `O=C(O)c1ccc(NC(=O)c2cccc(NC(=O)c3cccs3)c2)cc1`, with “inactive”.

As to `Cc1ccc(NS(=O)(=O)c2ccc(Cl)c(C(=O)Nc3cccc(C(=O)O)c3)c2)cc1`, the Potency entry is “inactive”. As for `CC(C)(C)C(=O)Nc1ccc(-c2nc3ccccc3s2)cc1`, the Potency was 31.8 nM (active).

For the compound `O=C(O)c1cccc(NC(=O)c2ccc(Cl)c(S(=O)(=O)N3CCCCCC3)c2)c1`, the Potency was 711 nM (active). In the case of `COc1ccc2nc(NC(=O)c3ccco3)sc2c1`, the Potency is 634 nM (active). For the compound `O=C(Nc1ccccc1C(=O)O)c1cccc(C(=O)Nc2ccccc2C(=O)O)c1`, the Potency entry was “inactive”.

As to `Cc1cccc(C(=O)Nc2ccc(-c3nc4ccccc4s3)cc2Cl)c1`, the Potency entry was “inactive”. Take `O=C(Nc1ccccc1C(=O)O)c1cccc(S(=O)(=O)Nc2ccc(Br)cc2)c1`: the Potency result was “inactive”. The value for `O=C(O)c1cccc(NC(=O)c2ccc(S(=O)(=O)c3ccccc3)cc2)c1` was “inactive”. In the case of `COc1ccc(-c2nc3ccccc3s2)cc1NC(=O)c1ccc(F)cc1`, the Potency entry is “inactive”.

Consider `CC(=O)Oc1ccc(C(=O)Nc2ccccc2C(=O)Nc2ccc(C(=O)O)cc2)cc1`, for which the Potency result is “inactive”. Then `O=C(O)c1cccc(NC(=O)c2cccc(S(=O)(=O)Nc3cccc(F)c3)c2)c1`, with “inactive”. Then `c1ccc2sc(-c3ccc4c(c3)OCO4)nc2c1`, with 1260 nM (active); and `O=C(Nc1ccccc1C(=O)O)c1cc(S(=O)(=O)Nc2ccccc2)ccc1Cl`, with “inactive”. Then `O=C(Nc1c(Cl)cc(Cl)cc1-c1nc2ccccc2s1)c1ccc(Br)o1`, with 3180 nM (active); and `Cc1ccc(C(=O)Nc2ccc(C(=O)O)cc2)cc1S(=O)(=O)NCc1ccccc1`, with “inactive”; and `O=C(O)c1ccc(NC(=O)c2ccccc2NC(=O)c2cccc(Br)c2)cc1`, with “inactive”. In the case of `COc1cc(OC)cc(C(=O)Nc2ccc(-c3nc4ccccc4s3)c(C)c2)c1`, the Potency result is “inactive”.

`O=C(Nc1ccccc1C(=O)O)c1ccccc1`: the Potency entry is “inactive”. With `O=C(Nc1ccccc1C(=O)O)c1cccc(NC(=O)c2ccc(Br)o2)c1`, the Potency entry is “inactive”. On to `Cc1ccc2sc(-c3ccc(N)cc3)nc2c1`, for which the Potency is 1590 nM (active).

Take `CN(C)S(=O)(=O)c1ccc(C(=O)Nc2ccccc2C(=O)O)cc1`: the Potency result was “inactive”. In the case of `COc1ccc2nc(NC(=O)c3ccc(S(=O)(=O)N4CCCC(C)C4)cc3)sc2c1` (stereo not given), the Potency result was “inactive”. For the compound `CC(C)Oc1ccc(C(=O)Nc2ccc(-c3nc4ccccc4s3)cc2)cc1`, the Potency result is “inactive”. In the case of `COc1ccccc1C(=O)Nc1ccc(C(=O)Nc2ccccc2C(=O)O)cc1`, the Potency entry is “inactive”. Then `CC(=O)Nc1cccc(C(=O)Nc2ccccc2C(=O)O)c1`, with “inactive”; and `O=C(Nc1ccccc1C(=O)O)c1ccc(NC(=O)C2CCCO2)cc1` (stereo not given), with “inactive”.

The values are drawn from PubChem BioAssay AID602476 (National Center for Advancing Translational Sciences (NCATS), 2012).
